The structures appear in SMILES notation. About 83,000 compounds went through this panel and 20% of them were active in at least one assay; those are over-represented in the sample as a whole.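 Testing used 96-well plates and a 48-hour single-concentration exposure. Example: -40 means 40% of the starting cells died.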 Values without a mark were called inactive. The source made the active and inactive calls. The calls were made as follows: active = growth percent below 10; inactive = the rest.

This assay relates to SK-MEL-2 melanoma. The assay is described as follows: NCI-60 one-dose screen, 48 h (100 = growth as untreated, 0 = no growth, -100 = all killed). To be noted: 10 µM.
With `COc1cc2c3c(n(CCCNC(C)C)c(=O)c2cc1OC)-c1nc2c(cc1C3=O)OCO2`, the growth is 128%.

With `COc1ccc2cc([C@H](C)C(=O)NCc3ccccc3)ccc2c1`, the growth is 31%.

As to `O=C(Cn1nc(-c2ccccc2)ccc1=O)NNC(=S)NC1CCCCC1`, the growth is 109%.

Turning to `CN1CCCN(Cc2ccc(C(=O)Nc3cccc(Nc4ccc5cc(O)ccc5n4)c3)cc2C(F)(F)F)CC1`, the growth was 111%.

For `O=C1Nc2cc(Cl)ccc2/C1=C/c1cccc(OCc2ccccc2)c1`, the growth is -31.8% (active).

For the compound `C/C(=C\CC/C=C(\C)CC/C=C(\C)CC[C@@H](O)C(C)(C)O)CC/C=C(\C)CC[C@@H](O)C(C)(C)O`, the growth is 52.1%.

As to `O=C(c1ccc([N+](=O)[O-])c([N+](=O)[O-])c1O)n1[nH]c(=O)c2ccccc2c1=O`, the growth is 76.1%.

Regarding `O=C(O)CCCCCCCCCCN1C(=O)/C(=C/c2cnc(-c3ccc(Cl)cc3)s2)SC1=S`, the growth is -38.6% (active).

`O=C1Nc2ccc(F)cc2/C1=C/c1cccc(OCc2ccccc2)c1`: the growth was -23.1% (active).

With `COc1ccc(-c2nc(S(=O)(=O)c3ccccc3)c(S(C)(=O)=O)o2)cc1`, the growth was 69.7%.

Consider `COc1ccc(C(=O)NC(=S)N2CCN(c3ncnc4c3cnn4-c3ccccc3)CC2)cc1`, for which the growth was 57.6%.

Regarding `C=CC(=O)Nc1nc(-c2cccc(NS(=O)(=O)c3cccc4c(N(C)C)cccc34)c2)cs1`, the growth is -62.7% (active).

In the case of `Cc1cc(=O)oc2cc(OCCCCOc3ccc(/C=C/C(=O)Nc4cccc(Cl)c4)cc3)ccc12`, the growth is 86.9%.

In the case of `COc1ccccc1C(=O)NNC(=O)CSc1nc2c(c(=O)[nH]1)CCCC2`, the growth is 112%.

Consider `NC1=NC(c2ccccc2Cl)N=C(Nc2nn[nH]n2)N1` (configuration not stated), for which the growth is 116%.

For `COc1ccc2nc(Cl)c(-c3cc(-c4ccccc4)nc(=O)[nH]3)cc2c1`, the growth was 93.3%.

In the case of `O=c1[nH]n(C(=S)N/N=C/c2ccc(F)cc2)c(=O)c2ccccc12`, the growth is 82.7%.

For the compound `O=C(CS(=O)(=O)c1oc(-c2ccc(Cl)cc2)nc1S(=O)(=O)c1ccccc1)N1CCCC1`, the growth is 82.8%.

As to `O=C1Nc2cc(Cl)ccc2/C1=C/c1cccc(OCc2ccc(Br)cc2F)c1`, the growth was -20% (active).

`Cc1nc2c(cnn2-c2ccccc2)c(=O)n1-c1ccc(NC(=O)c2ccc(F)cc2)cc1`: the growth is 77.9%.

As for `S=c1nc(-c2ccccc2)cc(-c2cc3ccccc3nc2Cl)[nH]1`, the growth is 37.5%.

In the case of `Cc1ccc(C(=O)Nc2ccc(-n3c(C)nc4c(cnn4-c4ccccc4)c3=O)cc2)cc1`, the growth was 78.3%.

`Cc1cc(C)nc(NS(=O)(=O)c2ccc(N/C(N)=N/c3nccc(-c4cccs4)n3)cc2)n1`: the growth is 108%.

For `COc1ccc(CN2[C@H](C(=O)NCc3ccc(C(=O)NO)cc3)Cc3c([nH]c4ccccc34)[C@H]2C2CC2)cc1`, the growth is 44.9%.

Regarding `O=C1Nc2ccc(Cl)cc2/C1=C/c1cccc(OCc2ccccc2)c1`, the growth is 28.4%.

In the case of `O=C(Cn1cc(CSc2nnc3oc4ccccc4n23)nn1)Nc1ccc(Br)cc1`, the growth was 71.5%.

In the case of `CCN1CCN(c2ccc(NC(=O)Nc3ccc(-c4cc(C(=O)NC)c5ncccc5n4)cc3)cc2C(F)(F)F)CC1`, the growth is -72.8% (active).

Take `COc1ccc(-c2nc(S(=O)(=O)c3ccc(C)cc3)c(S(=O)(=O)CC(=O)N(C)Cc3ccccc3)o2)cc1`: the growth was 51.1%.

On to `COC[C@@H](CC(C)C)N=C1NC(=O)/C(=C/c2ccc3ncsc3c2)N1`, for which the growth was -70.7% (active).

Regarding `CC(C)Sc1nc(NC2CC2)c(C#N)c(-c2ccccc2)n1`, the growth is 97.7%.

For the compound `CCOC(=O)N/C(=C1/OCCN1C)[P+](c1ccccc1)(c1ccccc1)c1ccccc1`, the growth was 79.9%.

As for `CS(=O)(=O)Nc1ccc(-c2ccc3c(c2)ncn3-c2ccc(NC(=O)Nc3ccc(Cl)c(C(F)(F)F)c3)cc2)cc1`, the growth is -83% (active).

For the compound `CN1CCc2c(sc3ncnc(N/N=C/c4cn(-c5ccccc5)nc4-c4ccc(Cl)cc4)c23)C1`, the growth is 36.3%.

For `CC1(c2ccccc2)NC(=O)N(CC(=O)Nc2ccc(C(=O)/C=C/c3ccc(Br)cc3)cc2)C1=O` (configuration not stated), the growth is 52.3%.

Consider `O=C(CN1CCN(c2ncnc3c2cnn3-c2ccccc2)CC1)Nc1nncs1`, for which the growth was 28%.

For `COc1ccc(C=CC(=O)c2ccc(-n3c(C)nc4c(cnn4-c4ccccc4)c3=O)cc2)cc1`, the growth is 70.6%.

In the case of `O=C(c1ccc(-n2c(=O)[nH]c3ccccc3c2=O)cc1)N1CCOCC1`, the growth is 102%.
